Only some compounds are listed: those with a hit (about 21% of all), similar ones and a draw of the others.
ClpP mod: qHTS Assay for Activators of ClpP; ATP-dependent Clp protease proteolytic subunit (Bacillus subtilis (strain 168)), P80244; purified B. subtilis ClpP, FRET peptide cleavage, 20 min; Potency, µM (top dose mostly 57.5 µM), for the others: at the highest dose activity change, negative = active; 340,000 tested, 1.9% active; AID 651965, 2013; active = well fitted falling curve with a large enough effect; inconclusive = small, poorly fitted or top-dose-only effect; inactive = no such curve, though single readings can be large or run the other way; note: potency is the fitted concentration of half-maximal effect; the source files actives as falling curves though it sought activators and does not explain the sign; nearly all actives have a fitted effect of over 65% in size
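Purified B. subtilis ClpP, 10 microg/mL final in Tris/HCl pH8 with KCl, BSA, glycerol and Tween-20, cleaved an Abz/nitrotyrosine-quenched decapeptide. Fluorescence (ex 320, em 430) was read at 0 and 20 min at room temperature. Delta was normalized to 5.8 microM ADEP and DMSO/no-enzyme controls.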
DRD3 agonist: agonists of human D3 dopamine receptor; P35462; D3R DiscoveRx beta-arrestin cells, luminescence, 90 min; max activation, %; 410,000 tested, 0.58% active; AID 652048; in the data active = max activation above about 30%; note: 0% is about no effect
Target sequence (P35462 whole entry, looked up): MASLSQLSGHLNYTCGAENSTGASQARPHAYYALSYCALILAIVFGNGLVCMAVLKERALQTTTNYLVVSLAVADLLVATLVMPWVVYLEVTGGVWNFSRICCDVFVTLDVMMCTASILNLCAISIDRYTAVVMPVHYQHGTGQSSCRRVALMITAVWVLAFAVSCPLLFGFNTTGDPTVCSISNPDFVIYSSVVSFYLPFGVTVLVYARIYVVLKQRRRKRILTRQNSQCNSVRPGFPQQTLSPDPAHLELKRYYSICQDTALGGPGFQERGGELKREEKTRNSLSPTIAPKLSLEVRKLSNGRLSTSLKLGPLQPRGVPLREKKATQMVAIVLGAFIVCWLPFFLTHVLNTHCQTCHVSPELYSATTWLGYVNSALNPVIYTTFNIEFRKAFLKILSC
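Agonist-mode cell screen: cells plated at 1500/well and incubated overnight at 37 °C, then exposed to library compounds for 90 min at 37 °C. Detection reagent was added for 30–60 min at room temperature, and luminescence was read.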
D3 antag: blocks the human D3 dopamine receptor; 360,000 tested, 2.5% active; max response, negative = inhibition, %; D3R cells, DiscoveRx beta-arrestin luminescence, antagonist mode; hits give low values; P35462; in the data active = max response below about -50%; inconclusive = no clear call, values can overlap the other calls; note: % is set by controls: 0 for no effect and ±100 for the full control effect
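Cells plated overnight at 1500 cells/well, then exposed to library compounds with dopamine controls for 90 minutes at 37 degrees C. DiscoveRx reagent added for 30–60 minutes at room temperature; luminescence read, quantitative HTS format.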
DT40 TDP1 no CPT: qHTS for Inhibitors of human tyrosyl-DNA phosphodiesterase 1 (TDP1): qHTS in cells in absence of CPT; DT40 Tdp1-/- hTDP1 cells, no CPT, ATP luminescence, 48 h; Potency, µM (highest dose often 46.2 µM), for the others: at the highest dose activity change, negative = growth inhibition, hits mostly inhibitors; 420,000 tested, 15% active; note: potency is the fitted concentration of half-maximal effect; % is set by controls: 0 for no effect and ±100 for the full control effect; nearly all actives have a fitted effect of over 55% in size
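Readout: luminescence from CellTiter-Glo after 30 min in the dark at RT. Cells: DT40 Tdp1-/- with stable hTDP1, 400/well. Exposure: compounds alone, ≥48 hr, 37 °C.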
TDP1 cell CPT: DT40-hTDP1 cell growth loss with CPT; chicken DT40 Tdp1-/-;hTDP1 cells + 20 nM CPT, ATP luminescence, 48 h; Potency, µM (doses to about 46.2 µM), inactives show at the top dose activity change, negative = growth inhibition, most hits filed as inhibitors; 420,000 tested, 12% active; AID 686979; note: potency is the fitted concentration of half-maximal effect; % is set by controls: 0 for no effect and ±100 for the full control effect; nearly all actives have a fitted effect of over 55% in size
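Cell growth measured by CellTiter-Glo luminescence after a minimum 48 h, 37 C compound exposure with 20 nM CPT in Tdp1-knockout DT40 cells stably expressing hTDP1, seeded 400/well; qHTS titration format.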
IL1B secr inh: inhibitors of inflammasome signaling (IL-1 beta secretion). THP-1 LPS/ATP IL-1B secretion, AlphaLISA, 16 h; hits give low values. activity change, % at 57.5 µM. 360,000 tested, 4.7% active. AID 743279; in the data active = activity change below about -50%; inconclusive = mostly about -30% to -49%; note: % is set by controls: 0 for no effect and ±100 for the full control effect
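Secreted IL-1B measured by AlphaLISA bead assay after 16 h compound exposure of THP-1 cells; compounds (final up to 57.5 uM) added 1 h before LPS (250 ng/mL) and ATP (1.25 mM) stimulation; lower signal means less secretion.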
* hit, by the source's call; u = inconclusive; x = not tested or not shown. Unless noted, calls come from the whole dose curve; as a rule, active = well fitted inhibition curve with a large enough effect; inconclusive = small, poorly fitted or top-dose-only effect; inactive = flat fitted curve, though single readings scatter.

SMILES | ClpP mod | DRD3 agonist | D3 antag | DT40 TDP1 no CPT | TDP1 cell CPT | IL1B secr inh
O=C(NCC1COc2ccccc2O1)c1ccc(Br)s1 (configuration not stated) | 1% | -27 | -20 | u | -6% | -72*
CCN(CC)C(=O)Cn1cc(C(=O)C(=O)NCC2COc3ccccc3O2)c2ccccc21 (configuration not stated) | 20µM* | 5 | 10 | -9% | -26% | -7
Cc1ccc(C(=O)Nc2cccc(-c3nc(CNC(=O)C4(C)CC4)c(C)o3)c2)s1 | x | x | x | -6% | -9% | x
COCCn1c(SCC(=O)Nc2cc(C)cc(C)c2)nc2ccccc2c1=O | 10% | -6 | -26 | u | u | -14
S=C(NCCc1c[nH]c2ccccc12)NC1CCCCC1 | x | 2 | -3 | u | u | -52*
OCC1(Cc2cccc(F)c2)CCN(Cc2ccc3cccc(F)c3n2)CC1 | x | -7 | -75* | u | u | -72*
CC(C)Oc1ccc(CNC(=O)C2CCN(C(=O)N3CCOc4ccc(Cl)cc43)CC2)cc1 | -3% | 4 | x | 6.5µM* | 6.5µM* | x
COc1ccc(C(=O)Cn2c(=O)c(-c3cc(C)ccc3NC(C)=O)nc3ccccc32)cc1 | -3% | 1 | x | -16% | -8% | x
CC1=NN(Cc2ccccc2)C(=O)/C1=C\c1ccc(N(C)C)cc1 | -1% | -10 | 0 | u | 13µM* | 19
Cc1ccc(NC(=O)C(c2ccccc2)c2ccccc2)nc1 | -3% | -4 | -7 | u | 21µM* | -8
CCOC(=O)c1ccccc1NC(=O)CSc1ccc(-c2sc(-c3ccccc3)nc2C)nn1 | -5% | 8 | x | 18µM* | u | x
CCCc1ccc(C(=O)CN2C(=O)C(=O)N(C3CCCC3)C2=O)cc1 | -1% | 0 | 2 | 2% | -14% | 17
CCN(CC)S(=O)(=O)c1ccc2c(c1)c(=O)c(C(=O)NCCc1ccc(OC)c(OC)c1)cn2C | 0% | 4 | 8 | u | 18µM* | -12
CCC(=O)Nc1nnc(S(=O)(=O)N(CC)c2ccc(OC)cc2)s1 | -5% | -4 | -5 | -29% | -19% | 19
Cc1ccc2ccc(C(Nc3cccc(C(F)(F)F)c3)c3cccnc3)c(O)c2n1 (configuration not stated) | 3% | -18 | -127* | u | u | 60
CCOc1ccc(N=C2NN=C(c3cc(C)n(CC4CCCO4)c3C)CS2)cc1 (configuration not stated) | 0% | 1 | 5 | 23µM* | u | 23
Cc1ccc(S(=O)(=O)NCc2ccc(C(=O)NCCc3cccc(C)c3)cc2)cc1 | 2% | -3 | x | u | u | x
CCOC(=O)c1sc2ncn(CC(=O)Nc3ccc(C)cc3C)c(=O)c2c1C | 2% | -19 | x | -9% | -15% | x
CN(C)c1ccc(N=Cc2ccco2)cc1 | -3% | -19 | -9 | 5.2µM* | 8.2µM* | 1
Cc1c(/C(O)=C2\C(=O)C(=O)N(CCN(C)C)C2c2ccccc2)cnn1-c1ccccc1 (configuration not stated) | x | -16 | 0 | u | -1% | -7
Cc1ccc(-n2c3nc(=O)[nH]c(=O)c-3cc3cc([N+](=O)[O-])ccc32)cc1 | -8% | -7 | 11 | 5.2µM* | 5.8µM* | -107*
CC(=O)N(c1ccccc1)C(C(=O)c1ccccc1)c1ccccc1 (configuration not stated) | x | -5 | 16 | u | u | u
O=C(CCSc1nc(-c2ccc3c(c2)OCO3)cc(C(F)(F)F)n1)NCc1ccco1 | 4% | -2 | 8 | u | u | -19
COc1cccc(C(=O)NC2CCNCC2)c1 | -2% | -1 | -18 | 17% | -6% | -15
CC(=O)c1ccc(NC(=O)COC(=O)c2c3c(nc4ccccc24)/C(=C\c2cccs2)CCC3)cc1 | 1% | -1 | -6 | 16µM* | 13µM* | -51*
CC(=O)Nc1ccc(NC(=O)c2c([N+](=O)[O-])c(C(C)(C)C)nn2C)cc1 | x | -4 | -4 | u | -28% | x

Screening data as filed in PubChem.
